Bioassay records deposited in PubChem BioAssay by National Center for Advancing Translational Sciences (NCATS).
VACV mCherry inh: inhibitors of vaccinia virus infection (mCherry reporter signal) | Vaccinia virus mCherry reporter infection, fluorescence | Potency, µM (highest dose often 36.5 µM), usual class: inhibitors | hit rate 0.63% among 310,000 | AID 720579; calls by dose curve; tested in A549 cells; also: nearly all actives have a fitted effect of over 35% in size
Vaccinia Venus: vaccinia inhibition (Venus reporter); Vaccinia virus Venus reporter expression, fluorescence; Potency, µM (series often up to 36.5 µM), hits mostly inhibitors; hit rate 0.46% among 330,000; AID 720580; calls by dose curve; tested in A549 cells; also: nearly all actives have a fitted effect of over 30% in size
HCMV antiviral: inhibitors of human cytomegalovirus. HFF cells, HCMV-luciferase reporter, 72 h; stronger effect = lower value. activity change, negative = inhibition, % at 57.5 µM. hit rate 4.5% among 410,000; in the data active = activity change below about -60%; inconclusive = no clear call, values can overlap the other calls; inactive = above about -39%
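Human foreskin fibroblasts infected with luciferase-reporter HCMV at MOI 1 PFU/cell, compounds at two doses. Luciferase measured 72 h post infection; normalized to buffer-only basal and Salinomycin (10uM) controls.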
TbPYK inhibitor: blocks Trypanosoma brucei pyruvate kinase | Potency, µM (series often up to 76.8 µM), usual class: inhibitors | AID 624173 | TbPYK enzyme, Kinase-Glo Plus ATP luminescence, 45 min | hit rate 0.12% among 410,000; also: nearly all actives have a fitted effect of over 50% in size
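Quantitative HTS: titrated library compounds versus trypanosomal pyruvate kinase in TEA buffer (pH 7.2) containing KCl, MgCl2, BSA and Tween-20. Reactions were initiated with ADP, 130 uM final. Kinase-Glo Plus luminescence was read after 45 min at RT.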
LmPK inhibitor: inhibitors of Leishmania mexicana pyruvate kinase; hit rate 0.37% among 290,000; Q27686; purified LmPK, Kinase-Glo ATP luminescence, 1 h; Potency, µM (titrated, usually from 57.5 µM), actives largely listed as inhibitors
Target sequence (Q27686 whole entry, looked up): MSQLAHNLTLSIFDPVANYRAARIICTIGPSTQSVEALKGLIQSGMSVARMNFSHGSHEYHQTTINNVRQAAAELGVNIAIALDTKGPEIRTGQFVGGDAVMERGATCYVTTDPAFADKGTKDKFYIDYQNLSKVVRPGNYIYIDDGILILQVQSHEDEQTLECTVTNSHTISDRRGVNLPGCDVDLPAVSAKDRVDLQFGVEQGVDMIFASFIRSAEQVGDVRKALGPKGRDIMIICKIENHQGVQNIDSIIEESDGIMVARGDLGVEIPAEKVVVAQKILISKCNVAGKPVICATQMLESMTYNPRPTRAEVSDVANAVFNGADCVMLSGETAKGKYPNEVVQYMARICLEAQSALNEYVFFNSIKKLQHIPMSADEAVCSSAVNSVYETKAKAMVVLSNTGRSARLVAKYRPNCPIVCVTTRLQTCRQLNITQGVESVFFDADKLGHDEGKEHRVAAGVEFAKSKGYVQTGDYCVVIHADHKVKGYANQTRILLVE
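Kinase-Glo luminescence read after 1 h RT reaction of 0.1 nM LmPK with 0.5 mM PEP and 0.1 mM ADP. Activity scaled between uninhibited and enzyme-free controls.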
Hits are given with their value; 0 = inactive; ? = inconclusive; - = no result given; [ ] = another dose, or the depositor's remark. A selection: hits, their analogues and other compounds. The true share with any hit is near 5%. Unless noted, calls follow the shape of the dose curve; as a rule, active = well fitted curve in the direction sought with a large enough effect; inconclusive = small, poorly fitted or top-dose-only effect, or another doubt; inactive = no such curve, though single readings can be large; an effect the other way counts as inactive or inconclusive.

SMILES	VACV mCherry inh	Vaccinia Venus	HCMV antiviral	TbPYK inhibitor	LmPK inhibitor
CN1C2CCC1/C(=C\c1ccc(F)cc1)C(=O)/C2=C/c1ccc(F)cc1	0	0	-103	0	0
COc1ccc(-c2nnc(C3CCN(S(=O)(=O)c4cccc(Cl)c4)CC3)o2)cc1	0	0	-94	?	-
CC(=O)Nc1cccc(-c2ccnc3c2CC(C)(C(=O)Nc2ccc4c(c2)OCO4)O3)c1 (stereo unspecified)	0	?	-79.0	0	-
O=C(NCc1cccnc1)/C(=C/c1ccc(-c2cccc(Cl)c2)o1)S(=O)(=O)c1ccccc1	0	0	0	0	0
Cc1cc(C(=O)NN)c2cc(Br)ccc2n1	?	0	0	0	0
CCOC(=O)C1CCC(CN(Cc2c(Cl)cccc2Cl)S(=O)(=O)c2ccc(Cl)cc2)CC1 (stereo unspecified)	0	0	0	0	-
Cc1ccc(CN(Cc2ccco2)C(=O)COc2ccc(C)c(C)c2)cc1	0	0	0	0	-
CNc1snc(C)c1C(=O)OC(C)C(=O)c1ccc(F)cc1 (stereo unspecified)	-	-	-79	0	-
C=CCn1c(C)c(/C=C/c2cc[n+](C)cc2)c2ccccc21	0	0	-95.6	0	0
COc1ccccc1NS(=O)(=O)c1cc2c(cc1C)NC(=O)CO2	0	0	0	0	0
CC(C)n1c(=S)[nH]c2cc(Cl)ccc21	-	-	-72	?	?
CCOC(=O)C1=CN(Cc2ccco2)S(=O)(=O)N(CC)C1c1cccc(OC)c1 (stereo unspecified)	0	?	0	0	-
CCOC(=O)c1cc(OC(=O)c2ccccc2F)n(-c2ccccc2)n1	0	0	0	0	-
Cc1ccccc1NC(=O)CCN1CCN(C)CC1	-	-	0	0	0
Cc1ccc(CC2SC(=O)NC2=O)cc1Cl (stereo unspecified)	-	-	0	0	0
COc1ccc(CNC(C)C23CC4CC(CC(C4)C2)C3)c(OC)c1OC (stereo unspecified)	0	0	-61.0	0	0
CCOC(=O)c1c(NC(=O)c2ccc(S(=O)(=O)N(CC(C)C)CC(C)C)cc2)sc2c1CCN(CC)C2	0	0	0	0	-
CCOc1ccc(C(NC(=O)CC)c2c(O)ccc3ccccc23)cc1 (stereo unspecified)	-	-	0	0	0
COc1ccccc1-c1nc2ccccc2nc1-c1ccccc1	-	-	-63	0	0
CCCCN1/C(=C/c2ccc3ccccc3[n+]2CC)Sc2ccccc21	0	0	-	0	0
N/C(=N\OC(=O)c1ccccc1Cl)c1ccccn1	-	-	0	?	7.08µM
O=C(c1ccc(S(=O)(=O)c2cccc(Cl)c2)c([N+](=O)[O-])c1)N1CCN(c2ccccn2)CC1	0	0	-78.0	0	0
Cc1ccnc(SCC(=O)N2CCN(c3cccc(Cl)c3)CC2)n1	0	0	0	0	0
COc1cc(/C=C/C(=O)c2ccc([N+](=O)[O-])o2)ccc1O	?	?	-77	0	-
COc1cc(SC)ccc1C(=O)OCC(=O)NCCC1=CCCCC1	0	0	0	0	-
SMILES	VACV mCherry inh	Vaccinia Venus	HCMV antiviral	TbPYK inhibitor	LmPK inhibitor
O=C(Nc1ccncc1)c1ccc(Cl)c(S(=O)(=O)N2CCCC2)c1	0	0	-71	0	-
CC(C)CCN1CCC(CN2C(=O)C(=O)NC[C@@H]2Cc2ccccc2)CC1	0	0	0	0	-
CCN(CC)CCCNc1ccc2ncn3c4ccc(O)cc4c(=O)c1c23	0.89µM	?	-90	0	-
COc1ccccc1NC(=O)N1CCN(c2nnc(C)c3c(C)n(-c4ccccc4)nc23)CC1	0	0	?	0	-
CCOc1cc(CNCCc2ccc(S(N)(=O)=O)cc2)cc(Cl)c1OCc1ccccc1	-	-	-61	0	0
CCCCC(C)n1[nH]c(=O)c2c(C)cc(C)nc21 (stereo unspecified)	0	0	0	0	0
CCC(C)(C)NC(=O)CSc1nc(Cc2ccccc2)nc2ccccc12	0	0	-72	0	0
Cc1ccc(-n2cccc2C(=S)N=P(N(C)C)(N(C)C)N(C)C)cc1	?	0	-80	0	0
CCOc1ccc(C2c3[nH]c4ccccc4c3CCN2C(=O)CCc2ccccc2)cc1 (stereo unspecified)	0	0	-84	0	-
CCSc1ncc(Cl)c(C(=O)Nc2ccc(S(N)(=O)=O)cc2)n1	0	0	-85	0	0
O=P1(c2ccccc2)Nc2ccccc2N1c1ccccc1 (stereo unspecified)	?	0	-64	0	-
N#Cc1cccc(Oc2ccc(-c3cnc4ccccc4n3)cc2)c1C#N	0	0	0	0	0
CCOC(=O)[C@]12CCCC=C1N(Cc1ccc(Cl)cc1Cl)C(=O)[C@H](CC(=O)NCc1ccccc1)C2	0	0	0	0	-
O=C(CCl)N1N=C(c2ccco2)CC1c1cccs1 (stereo unspecified)	8.9µM	?	-	0	0
Cn1cc(/C=C(\C#N)C(=O)Nc2cccc([N+](=O)[O-])c2)c2ccccc21	-	-	?	0	0
Cc1ccc(C(N)=O)cc1S(=O)(=O)Nc1cccc(C)c1C	-	-	0	0	0
CCC(c1nnnn1Cc1ccc(F)cc1)N1CCN(C2CCCCC2)CC1 (stereo unspecified)	-	0	0	0	0
Cc1noc(/C=C/c2ccccn2)c1[N+](=O)[O-]	0	0	-102	0	0
CC1c2ccccc2CN1CC1=NCCN1 (stereo unspecified)	0	0	-	-	-
COC(=O)c1ccc(Cn2nnc3c(=O)[nH]c(C4CCCN(S(=O)(=O)c5ccc(C)cc5)C4)nc32)cc1 (stereo unspecified)	-	-	0	0	0
O=C(CCc1ccccc1)Nc1cc2c3c(c1)CCC(=O)N3CCC2	0	0	-99	0	-
Cc1cccc(N=C2NN=C(c3c(C)[nH]c4ccccc34)CS2)c1	?	?	-99	?	0
Cc1ccc(C(=O)c2cn(Cc3ccccc3)c3ccccc3c2=O)cc1	0	0	-63	0	-
C#Cc1ccc(CN2CCC(N3CCC(C(=O)NCc4ccccn4)CC3)CC2)cc1	-	-	?	0	0
Cc1ccc(NC(=O)CSc2nc(-c3ccc(F)cc3)nc3c2Cc2c(CO)cnc(C)c2O3)cc1C	0	0	0	0	-
SMILES	VACV mCherry inh	Vaccinia Venus	HCMV antiviral	TbPYK inhibitor	LmPK inhibitor
C=CC[C@@H](CC(=O)N[C@@H](CO)Cc1ccccc1)C(=O)N[C@H](COC(=O)[C@@H](CC=C)CC(=O)OC(C)(C)C)Cc1c[nH]c2ccccc12	?	11µM	0	0	-
CC1(C)Cc2c(sc(NC(=O)c3ccc(C(=O)c4ccccc4)cc3)c2C(N)=O)C(C)(C)N1	?	?	-100	0	0
O=C(/C=C/c1ccccc1)NC(=S)NNC(=O)c1cnccn1	0[7.34 µM]	0[7.34 µM]	-98.0	0	0
COc1ccc(C2N(C(C)=O)CCCN2S(=O)(=O)c2ccc(C)cc2)cc1 (stereo unspecified)	0	0	-62	0	0
CC(=O)Oc1ccc(-c2cccc(C(=O)NCCO)c2)cc1	0	0	0	0	0
O=C1CSc2ccc(S(=O)(=O)N3CCN(c4ccccc4F)CC3)cc2N1	-	-	-76.1	0	0
COc1ccc(CC(=O)NNC(=O)c2ccco2)cc1OC	0	0	0	0	0
CCOC(=O)c1ccc(N2CCCCC2)c(NS(=O)(=O)c2cccc(C(F)(F)F)c2)c1	-	-	-65	0	0
